Results reported in PubChem BioAssay AID1626 (SRMLSC, 2009).
In all, about 220,000 compounds went through this assay and about 2,000 (0.91%) were called active. Inconclusive results (about 2%) are left out. Rule as the data show it: inconclusive = inhibition above about 80% without an active follow-up result; inactive = below that; test concentration not stated here. These entries were drawn from the full list. Potency and affinity values are given separately.

assay: M. tuberculosis H37Rv growth inhibitors, H37Rv strain (AID 1626); settings: stronger effect = higher value, concentration not given here;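 also: bacteria incubated seven days before Alamar blue readout; 0% = bacteria only wells and 100% = bacteria with antibiotic wells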

Row | Structure (SMILES) | inhibition
1 | COc1ccc(OC)c2c(C)cc(N3CCN(C(=O)c4ccc(F)cc4)CC3)nc12 | 8.6% (inactive)
2 | O=C(/C=C/c1ccco1)Nc1ccccc1N1CCCCC1 | 10.2% (inactive)
3 | Cc1c(NC(=S)N/C(=N/S(=O)(=O)c2ccc(Cl)cc2)c2ccccc2)c(=O)n(-c2ccccc2)n1C | 3.87% (inactive)
4 | Cc1ccc(S(=O)(=O)Nc2cccc(C(=O)Nc3cc(C)ccn3)c2)cc1 | 7.87% (inactive)
5 | Cc1ccc(C2=NC3(CCCCCC3)NC2=S)cc1 | 7.91% (inactive)
6 | Cc1ccc(Cl)cc1-c1ccc(C=Nc2ccc(N3CCOCC3)cc2)o1 | 9.51% (inactive)
7 | Clc1cccc(-c2ccc(C=Nc3ccc(N4CCOCC4)cc3)o2)c1 | 32.1% (inactive)
8 | COc1cccc(CN2CCCCC2C(=O)O)c1 (stereo not drawn) | -3.4% (inactive)
9 | Clc1cccc(-c2nc(NCCCN3CCOCC3)c3ccccc3n2)c1 | 15% (inactive)
10 | Clc1ccc(-c2nc(NCCN3CCOCC3)c3ccccc3n2)cc1 | 11.1% (inactive)
11 | COc1ccc(-c2nn(-c3ccccc3C)cc2CNC(C)c2cn(C)nc2C)cc1F (stereo not drawn) | -2.3% (inactive)
12 | COc1ccc(NC(=O)CSc2nnc(Cn3c(=O)sc4ccccc43)n2C)cc1OC | -2.38% (inactive)
13 | CCOC(=O)c1sc2nc(Cc3ccc(Cl)cc3)[nH]c(=S)c2c1C | 62.6% (inactive)
14 | CCOC(=O)c1sc2nc(C)n(N)c(=O)c2c1C | 3.43% (inactive)
15 | CCC(=NCc1ccc2c(c1)OCO2)c1c(O)n(C)c(=O)n(C)c1=O | -0.05% (inactive)
16 | Clc1cccc(Cl)c1/C=N/Nc1c(Cl)cncc1Cl | -5.97% (inactive)
17 | COc1ccc(/C=C2\C(=O)c3ccccc3OC2c2ccccc2)cc1 (stereo not drawn) | 0.26% (inactive)
18 | Cc1ccc(N=Cc2ccc[nH]2)c(O)c1 | -2.8% (inactive)
19 | O=C(N/N=C/c1ccc[nH]1)c1ccccc1O | -6.87% (inactive)
20 | Cc1ccc(CCSc2ccc(F)cc2)cn1 | 0.68% (inactive)
21 | CN1CCN(Cc2ccc(-c3ccc(Cl)cc3)o2)CC1 | 4.34% (inactive)
22 | O=C(O)CCc1ccc(-c2ccc(Cl)cc2)o1 | 62.7% (inactive)
23 | O=C(COCC(=O)N1CCOCC1)N1CCOCC1 | -0.86% (inactive)
24 | COc1ccc(OC)c(-n2nnnc2SCC(=O)Nc2nc(C)c(C)s2)c1 | -6.27% (inactive)
25 | COc1ccc(C(=O)Nc2ccccc2Cc2ccccc2)c(OC)c1 | 12.6% (inactive)
26 | CCOCCOC(=O)c1ccc(-n2cnc(C)n2)nc1 | 1.52% (inactive)
27 | C=CCOC(=O)c1ccc(-n2cnc(C)n2)nc1 | 34.4% (inactive)
28 | CC(C)CN1CCN(Cc2ccc(Oc3ncccn3)cc2)CC1CCO (stereo not drawn) | -12.7% (inactive)
